# Experimental data: PubChem BioAssay (NCATS)
# A number with no mark means an inactive call. Inconclusive results are not listed. The source made the active and inactive calls. Unless noted, the call rests on the fitted dose curve; in most records, active means well fitted curve in either direction with a large enough effect (not every such curve was filed as active); inconclusive means small, poorly fitted or top-dose-only effect, or another doubt; inactive means flat fitted curve, though single readings scatter.
# Key:
# [1] = AP1 Signaling Pathway (AID 357); details: ME-180 AP-1-bla reporter, EGF-induced, beta-lactamase ratio, 5 h; at 17.2 µM (top of the series) unless noted;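 further: ME-180 reporter cells stimulated with EGF at its EC50 level; on the % scale 0 is the no-effect control and ±100 the full control effect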
# How it was run: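 Cells are seeded overnight, exposed to compound titrations and an EC50 level of EGF for 5 hours at 37 °C, then loaded with CCF4 dye for 2.5 hours. Beta-lactamase activity under the AP-1 element is read as a blue/green ratio.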
# [2] = Stat Signaling Pathway (AID 446); details: ME-180 SIE beta-lactamase reporter, IL-6 stimulated, 5 h; at 17.2 µM (top of the series) unless noted;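 further: ME-180 cervical cancer cells given 40 pM IL-6 alongside compound; SIE-controlled beta-lactamase reporter measured as 460/530 nm FRET emission ratio; on the % scale 0 is the no-effect control and ±100 the full control effect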
# How it was run: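 Reporter line: ME-180 cervical carcinoma, SIE-beta-lactamase. Treatment: compound with 40 pM IL-6, 5 hrs, 37 C, in low-serum OPTI-MEM with 10 mM HEPES pH 7.3. Detection: 460/530 nm fluorescence.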
# [3] = target: Glucocorticoid receptor (Homo sapiens) (UniProt P04150); test: GR-GFP Redistribution (AID 450;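 active means compounds whose dose series gives a full or clear partial fitted curve of increased nuclear translocation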; further: potency means the concentration at half of the fitted maximal effect)
# Sequence of Glucocorticoid receptor (Homo sapiens) (P04150 whole entry, looked up, the tested form may be a part): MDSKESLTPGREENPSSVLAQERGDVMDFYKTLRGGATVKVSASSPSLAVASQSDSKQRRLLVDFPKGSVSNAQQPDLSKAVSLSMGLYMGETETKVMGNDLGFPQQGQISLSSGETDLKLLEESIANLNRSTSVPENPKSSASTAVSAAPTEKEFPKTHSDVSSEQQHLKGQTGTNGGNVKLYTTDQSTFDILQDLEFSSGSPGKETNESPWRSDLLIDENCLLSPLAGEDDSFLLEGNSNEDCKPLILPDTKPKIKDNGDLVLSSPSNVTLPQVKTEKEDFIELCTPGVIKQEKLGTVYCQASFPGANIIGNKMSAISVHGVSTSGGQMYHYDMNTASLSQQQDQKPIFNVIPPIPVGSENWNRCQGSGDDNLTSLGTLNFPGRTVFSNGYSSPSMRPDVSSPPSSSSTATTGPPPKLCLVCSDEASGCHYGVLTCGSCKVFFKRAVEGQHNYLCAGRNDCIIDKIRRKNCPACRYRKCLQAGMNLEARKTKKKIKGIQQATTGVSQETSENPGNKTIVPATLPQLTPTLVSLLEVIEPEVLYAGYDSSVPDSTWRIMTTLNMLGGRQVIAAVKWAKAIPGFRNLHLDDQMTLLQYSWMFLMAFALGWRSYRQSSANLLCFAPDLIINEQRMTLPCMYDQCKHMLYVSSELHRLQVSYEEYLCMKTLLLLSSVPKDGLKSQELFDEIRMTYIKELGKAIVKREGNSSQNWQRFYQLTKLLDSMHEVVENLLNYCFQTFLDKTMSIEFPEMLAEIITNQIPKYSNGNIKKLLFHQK
# [4] = qHTS for Inhibitors of the vitamin D receptor (VDR): Hit Validation using a Texas Red Assay (AID 602201; active means well fitted curve in the direction sought with a large enough effect; further: potency means the concentration at half of the fitted maximal effect); details: VDR coregulator binding, Texas Red fluorescence polarization; agonist-bound VDR ligand-binding domain
# How it was run: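 After a 2-hour room-temperature incubation, polarization of Texas-Red emission was read (Ex 595 nm/Em 615 nm). Final mix contained 7 nM Texas Red, 1.5 uM VDR-LBD and LG19078.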
SMILES,"activity change, negative = inhibition [1] [%]","activity, negative = inhibition [2] [%]",Potency [3] [µM],Potency [4]
CCC1CCCCN1c1nc(-c2ccncc2)nc2ccccc12 (stereo unspecified),-20.7,-2.48,> 20.6,
CC(C)Oc1ccc(C(=O)CCN2CCCCC2)cc1,,,,3.98 µM (active)
C=CCOn1c(=O)c(-c2ccc(OC)cc2)[n+]([O-])c2ccccc21,-22.9,,> 20.6,
O=C(/C=C/c1ccccc1)c1ccccc1,19.8,,> 20.6,
CCN1CCN(c2nc3c(C)cccn3c(=O)c2/C=C(\C#N)S(=O)(=O)c2ccc(C)cc2)CC1,6.19,,> 20.6,
CC1CCN(c2oc(-c3ccccc3Cl)nc2C#N)CC1,-14,,> 20.6,
Fc1ccc2[nH]c3c(N4CCSCC4)ncnc3c2c1,-16.7,,> 20.6,
Oc1ccccc1-c1nc(NCc2ccco2)c2ccccc2n1,19.5,,> 20.6,
Cc1ccc(CNC(=O)c2cc3c(=O)n4ccccc4nc3n(Cc3ccco3)c2=N)cc1,5.13,,> 20.6,
CN1CCc2c(sc3c2c(=O)n(-c2ccccc2)c2nnc(SCc4ccccc4)n32)C1,-13.6,,> 20.6,
CC(C)(C)c1cc(-c2ccco2)c(C#N)c(SCC#N)n1,28.8,,> 20.6,
c1ccc(CN2CCN(c3ncnc4c3[nH]c3ccccc34)CC2)cc1,-15.1,,> 20.6,
CCOC(=O)NC(Nc1sc2c(c1C(=O)OC)CCN(C)C2)(C(F)(F)F)C(F)(F)F,12.1,,> 20.6,
Cc1cc(C)n(CC(=O)N2c3ccccc3Sc3ccccc32)n1,-8.25,,> 20.6,
CSc1nc(O)c(Cc2ccccc2)c(=O)[nH]1,-12.8,,> 20.6,
CN1CCc2nc(SCC(=O)Nc3ccc(Cl)cc3)c(C#N)cc2C1,5.33,,> 20.6,
CCOC(=O)CSc1nnc2n(Cc3ccccc3)c(=O)c3c4c(sc3n12)CCC4,-11.8,,> 20.6,
COc1ccc(C(=O)Nc2cccnc2)cc1C(=O)Nc1cccnc1,3.61,,> 20.6,
